S1P4 ag: activates the human S1P4 receptor; O95977; S1P4-expressing cell line, agonist reporter assay; activation, % at 4.98 µM; hit rate 0.35% among 220,000; AID 1509; in the data active = activation above about 11%;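 also: 0% = DMSO vehicle and 100% = reference agonist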
Target sequence (O95977 whole entry, looked up): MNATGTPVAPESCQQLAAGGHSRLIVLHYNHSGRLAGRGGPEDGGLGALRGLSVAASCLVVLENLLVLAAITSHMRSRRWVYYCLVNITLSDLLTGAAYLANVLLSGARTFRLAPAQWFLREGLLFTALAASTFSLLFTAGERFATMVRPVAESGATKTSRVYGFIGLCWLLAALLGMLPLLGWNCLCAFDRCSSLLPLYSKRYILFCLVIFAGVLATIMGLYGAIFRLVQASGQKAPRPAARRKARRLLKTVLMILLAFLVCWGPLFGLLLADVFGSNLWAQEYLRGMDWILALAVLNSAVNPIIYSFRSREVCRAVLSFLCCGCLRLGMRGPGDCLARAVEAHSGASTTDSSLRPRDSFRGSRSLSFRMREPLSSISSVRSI
CHOP inh: blocks CHOP induction under ER stress | inhibition, % at 10 µM | CHO-K1 CHOP-promoter luciferase, tunicamycin-induced, 15-18 h | hit rate 3.8% among 220,000;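 active = compounds that reduced the stress-induced luciferase reporter signal by more than about 70% of percent inhibition, limit read from the data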;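 also: 0% = tunicamycin plus vehicle and 100% = wells without tunicamycin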
S1P4 antagonist: human S1P4 receptor antagonism | S1P4-expressing cells, antagonist mode, reporter read-out | AID 1510 | O95977 | inhibition, % at 4.98 µM | hit rate 0.26% among 220,000; in the data active = inhibition above about 29%;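 also: 0% = wells stimulated with agonist and 100% = vehicle wells without agonist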
Hsp70 activator: transcriptional activators of Hsp70 | HeLa Hsp70 promoter luciferase reporter, luminescence; scaled: vehicle 0, proteasome-inhibitor control 100% | activation, % at 10 µM | hit rate 0.04% among 200,000 | AID 1203;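 active = activation above the mean across all tested compounds plus 3 SD, cutoff set per campaign, cut at about 5.5% in these data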;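 also: 100% = MG132 at 30 µM as the positive control and 0% = DMSO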
The depositor's hits bear a star; · = no result shown. Rows were chosen to be rich in hits. Some 4.2% of all compounds tested hit in one or more screens of this group.

SMILES	S1P4 ag	CHOP inh	S1P4 antagonist	Hsp70 activator
Cn1c(N)c(C(=O)CSc2nnc(-c3ccccc3F)n2C2CC2)c(=O)n(C)c1=O	2	6	-2	0
Oc1ccc(C(c2nnnn2C2CCCC2)N2CCc3ccccc3C2)cc1 (stereo unspecified)	1	88*	-2	0
O=C1N(Nc2ccccc2)C(c2ccc(Br)cc2)C12CCCC2 (stereo unspecified)	0	94*	-32	0
O=C(CC1SC2=NCCN2C1=O)Nc1ccc(Br)cc1 (stereo unspecified)	0	21	-6	0
O=C(c1cnc2ccccn2c1=O)N1CCCc2ccccc21	2	13	-19	0
COc1ccc(OC)c(-c2cc(C(=O)N3CCN(c4ncccn4)CC3)c3ccccc3n2)c1	-1	15	-10	0
CC1=CC2=NC(=O)/C(=C/c3cccs3)C(=N)N2O1	0	2	-3	·
CCCOc1ccc(C(=O)NCCO)cc1	1	12	-3	0
O=C(N/C=C/c1ccccc1)Nc1ccc(Cl)cc1	0	87*	-3	0
CC1/C(=N/O)CC(c2ccccc2)N(C)C1c1ccccc1 (stereo unspecified)	2	93*	-4	0
O=C(Nc1cc(C(F)(F)F)ccc1N1CCOCC1)c1ccc(Br)o1	-3	17	2	0
Cc1ccc(C)c(OCC(=O)Nc2nc3ccc([N+](=O)[O-])cc3s2)c1C	-1	80*	-3	0
CCc1nc2c3cnn(-c4cc(Cl)ccc4C)c3ncn2n1	0	44	-16	0
Cn1c(SCC(=O)Nc2cccc(Br)c2)nnc1-c1cc2ccccc2o1	-1	91*	-2	0
CC1(C)CC(OC(=O)c2ccccc2)CC(C)(C)N1	0	3	-26	0
COC(=O)c1c(C)[nH]c(C(=O)C(C)Sc2nnc(-c3cc(OC)c(OC)c(OC)c3)o2)c1C (stereo unspecified)	-2	27	-6	0
O=C(Nc1nc(-c2cccc3ccccc23)cs1)c1ccc2c(c1)S(=O)(=O)c1ccccc1C2=O	1	85*	-11	0
O=C(CN1CCOCC1)Nc1ccc(-c2nc3ccccc3[nH]2)cc1	-1	1	9	0
O=[N+]([O-])c1ccccc1CNc1ccc(F)c(Cl)c1	-1	-20	-18	0
COc1ccccc1Oc1ccc2c(c1)C(=O)N(c1cccc(O)c1)C2=O	5	90*	-8	0
Cc1nc2ccccc2c2oc(C(=O)NCC3COc4ccccc4O3)cc12 (stereo unspecified)	0	73*	-16	0
CCSc1nc2c([nH]c3ccccc32)c(=O)n1C	-3	77*	-7	0
O=C(NC1CCCCC1)C(c1ccc(F)cc1)N(CCN1CCOCC1)C(=O)c1ccc(-c2ccccc2)[nH]1 (stereo unspecified)	2	73*	-3	0
Cc1cc(O)ccc1N/C=C(\C#N)c1nc2ccccc2o1	1	73*	-3	0
Cc1nc2cc(-c3ccc(Cl)cc3)nn2c(C)c1CCC(=O)NCc1ccco1	0	74*	-19	-1
SMILES	S1P4 ag	CHOP inh	S1P4 antagonist	Hsp70 activator
O=[N+]([O-])c1ccc(Oc2cccc(Br)c2)c2ccncc12	-2	67	-18	0
COC(=O)c1ccc2nc(Nc3nc4c(F)cc(F)cc4s3)sc2c1	1	92*	-22	0
CN1CCCC(OC(=O)c2cc(Cl)ccc2Cl)C1 (stereo unspecified)	0	32	-3	0
CCCC(=O)Nc1ccc2c(c1)C(=O)NC2=O	-1	18	-15	0
N#Cc1c(NCCCO)nc(NCc2ccccc2)c2c1CCN(Cc1ccccc1)C2	0	88*	-1	0
O=c1[nH]c2ccc(S(=O)(=O)N3CCN(Cc4ccccc4)CC3)cc2[nH]c1=O	-2	23	-2	-1
CCOC(=O)C1=C(N)OC2=C(C(=O)CC(C)(C)C2)C1C1CCCCC1 (stereo unspecified)	0	96*	-1	0
CCc1nc(SCCO)c2oc3ccccc3c2n1	1	17	3	1
O=c1c2c3nc4ccccc4nc3n(Cc3ccccc3)c2ncn1Cc1ccco1	-1	74*	25	0
Cc1ccc(S(=O)(=O)c2c(C)nn(C(C)(C)C)c2OC(=O)c2ccc(Br)o2)cc1	1	72*	-9	0
Cc1cccc(C(CC(=O)N2CCCC2)c2ccccc2)c1O (stereo unspecified)	-1	10	18	0
CCOc1ccc(OCc2cccc(C(=O)N3CCCC3)c2)cc1	0	23	-12	0
N#Cc1c(-c2ccc(F)cc2)cc(-c2cccnc2)nc1N	1	88*	-24	0
CCCOP(=O)(OCCC)C1(Nc2ccc(C)cc2)CCCCC1	2	28	-8	0
Cc1cc(OCC(=O)N2CCCCCC2)ccc1[N+](=O)[O-]	0	10	-22	0
